Data taken from PubChem BioAssay (NCATS).
Records with an inconclusive call do not appear. Calls of active or inactive are those of the source. Unless noted, the call rests on the fitted dose curve; in most records, active means well fitted curve in the direction sought with a large enough effect; inconclusive means small, poorly fitted or top-dose-only effect, or another doubt; inactive means no such curve, though single readings can be large; an effect the other way counts as inactive or inconclusive.

Assays:
[1] = biological target: Lysosomal acid glucosylceramidase (Homo sapiens) (UniProt P04062); experiment: Glucocerebrosidase-p2 (AID 348; in the data active means potency below about 10 µM; further: potency means the concentration at half of the fitted maximal effect); settings: purified GBA, blue fluorogenic substrate, 40 min
Lysosomal acid glucosylceramidase (Homo sapiens), sequence (P04062 whole entry, looked up): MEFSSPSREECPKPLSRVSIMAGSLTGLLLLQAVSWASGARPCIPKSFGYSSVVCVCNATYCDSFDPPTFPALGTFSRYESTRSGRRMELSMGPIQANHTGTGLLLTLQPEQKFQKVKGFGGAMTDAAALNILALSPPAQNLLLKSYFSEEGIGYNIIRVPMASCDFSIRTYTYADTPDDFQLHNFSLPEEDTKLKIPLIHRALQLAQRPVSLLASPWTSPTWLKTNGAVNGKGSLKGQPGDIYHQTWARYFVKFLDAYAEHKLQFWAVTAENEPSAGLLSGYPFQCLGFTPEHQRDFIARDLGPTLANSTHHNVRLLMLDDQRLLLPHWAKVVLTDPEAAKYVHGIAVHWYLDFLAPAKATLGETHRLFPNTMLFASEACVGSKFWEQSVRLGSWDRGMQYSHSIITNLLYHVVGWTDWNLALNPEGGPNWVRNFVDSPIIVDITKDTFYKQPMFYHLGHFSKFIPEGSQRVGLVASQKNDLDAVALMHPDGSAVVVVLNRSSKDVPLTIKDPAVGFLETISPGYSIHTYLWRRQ
How it was run: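 Compounds titrated from 0.6 nM upwards against 0.2 nM enzyme in pH 5.9 citric acid/KH2PO4, taurocholate, tween-20; blue fluorogenic substrate 80 uM, 40 min room temperature, stopped and read Ex 365/Em 440 for AC50.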

[2] = AP1 Signaling Pathway (AID 357; active means well fitted curve in either direction with a large enough effect, not every such curve was filed as active; further: on the % scale 0 is the no-effect control and ±100 the full control effect); settings: ME-180 AP-1-bla reporter, EGF-induced, beta-lactamase ratio, 5 h; at 7.69 µM (top of the series) unless noted
How it was run: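 Titration-series screen for positive or negative modulators of EC50 EGF-induced signaling in ME-180 cells carrying an AP-1-driven beta-lactamase reporter. After 5 hours at 37 degrees Celsius, CCF4 460nm/530nm emission ratio gave %Activity; AC50 values derived.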

[3] = NFAT Signaling Pathway (AID 444; active means well fitted curve in either direction with a large enough effect, not every such curve was filed as active;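 further: carbachol stimulus at about its EC50 of 1 µM final; on the % scale 0 is the no-effect control and ±100 the full control effect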); settings: Jurkat NFAT-bla M1, carbachol, beta-lactamase ratio, 5 h; at 7.69 µM (top of the series) unless noted
How it was run: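 Jurkat cells carrying an NFAT-driven β-lactamase reporter and co-transfected muscarinic M1 receptor were treated with compound plus carbachol (1 uM final, an EC50 level) for 5 h at 37 °C. CCF4 loading followed for 1 h at RT; 460/530 nm ratio gave %activity.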

[4] = Stat Signaling Pathway (AID 446; active means well fitted curve in either direction with a large enough effect, not every such curve was filed as active;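 further: ME-180 cervical cancer cells given 40 pM IL-6 alongside compound; SIE-controlled beta-lactamase reporter measured as 460/530 nm FRET emission ratio; on the % scale 0 is the no-effect control and ±100 the full control effect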); settings: ME-180 SIE beta-lactamase reporter, IL-6 stimulated, 5 h; at 7.69 µM (top of the series) unless noted
How it was run: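 IL-6/STAT signaling read in ME-180 cells via an SIE beta-lactamase reporter. Stimulus was 40 pM IL-6 (its AC50) for 5 hrs, so both activation and inhibition register.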

[5] = biological target: Glucocorticoid receptor (Homo sapiens) (UniProt P04150); experiment: GR-GFP Redistribution (AID 450;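 active means compounds whose dose series gives a full or clear partial fitted curve of increased nuclear translocation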; further: potency means the concentration at half of the fitted maximal effect); settings: U2OS GR-GFP nuclear translocation, laser cytometry, 2 h
Glucocorticoid receptor (Homo sapiens), sequence (P04150 whole entry, looked up, the tested form may be a part): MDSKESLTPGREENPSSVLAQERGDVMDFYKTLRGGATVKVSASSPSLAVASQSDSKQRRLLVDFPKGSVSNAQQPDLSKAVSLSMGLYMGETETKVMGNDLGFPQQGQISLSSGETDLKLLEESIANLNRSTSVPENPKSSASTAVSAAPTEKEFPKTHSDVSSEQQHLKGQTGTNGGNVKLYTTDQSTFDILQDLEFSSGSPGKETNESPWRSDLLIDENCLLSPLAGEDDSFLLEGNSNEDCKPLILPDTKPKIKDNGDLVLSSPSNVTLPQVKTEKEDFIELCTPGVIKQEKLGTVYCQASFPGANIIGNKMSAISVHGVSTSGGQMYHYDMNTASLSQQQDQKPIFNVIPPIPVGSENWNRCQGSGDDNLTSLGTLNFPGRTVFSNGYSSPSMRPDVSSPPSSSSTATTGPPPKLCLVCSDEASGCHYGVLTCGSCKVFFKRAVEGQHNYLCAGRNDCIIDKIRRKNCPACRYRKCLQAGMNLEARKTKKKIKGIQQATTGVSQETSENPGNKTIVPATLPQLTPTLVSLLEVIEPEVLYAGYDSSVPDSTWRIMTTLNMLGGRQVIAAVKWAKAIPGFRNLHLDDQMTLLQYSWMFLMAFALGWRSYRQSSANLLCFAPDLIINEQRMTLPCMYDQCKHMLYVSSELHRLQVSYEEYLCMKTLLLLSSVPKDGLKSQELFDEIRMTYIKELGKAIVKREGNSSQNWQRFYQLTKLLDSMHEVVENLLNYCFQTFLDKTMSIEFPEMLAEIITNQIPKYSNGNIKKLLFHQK

[6] = biological target: Glucocorticoid receptor (Homo sapiens) (UniProt P04150); experiment: GR-EFC Redistribution (AID 451; calls by dose curve; further: potency means the concentration at half of the fitted maximal effect); settings: CHO-K1 GR-EFC translocation, beta-gal luminescence, 2 h
How it was run: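 CHO-K1 cells stably expressing nuclear-localized β-gal enzyme acceptor and GR fused C-terminally to the enzyme donor fragment; ligand-driven nuclear translocation restores β-gal by complementation. Compounds titrated up to 46 uM final, 2 h at 37 °C; luminescence read.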

[7] = qHTS Assay for Lipid Storage Modulators (AID 1519; calls by dose curve); settings: Drosophila S3 cells, BODIPY lipid droplet/cell ratio, laser cytometry, cells loaded with oleic acid; for activity change, negative = inhibition: at 57.5 µM (top of the series)
How it was run: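 Cells seeded at 5,000 per well were treated with compounds over a concentration series and loaded with oleic acid (400 uM, as added). Lipid droplet fluorescence (488 nm excitation, 500-530 nm channel) was read by laser-scanning cytometry and normalized to 20 uM Triacsin C.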

[8] = biological target: Dual specificity protein kinase CLK4 (Homo sapiens) (UniProt Q9HAZ1); experiment: qHTS Assay for Inhibitors of CDC-like Kinase 4 (Kinase-Glo Assay) (AID 1770); settings: recombinant Clk4, Kinase-Glo ATP depletion luminescence; series mostly up to 66.7 µM; further: on the % scale 0 is the no-effect control and ±100 the full control effect; nearly all actives have a fitted effect of over 65% in size
Dual specificity protein kinase CLK4 (Homo sapiens), sequence (Q9HAZ1 whole entry, looked up): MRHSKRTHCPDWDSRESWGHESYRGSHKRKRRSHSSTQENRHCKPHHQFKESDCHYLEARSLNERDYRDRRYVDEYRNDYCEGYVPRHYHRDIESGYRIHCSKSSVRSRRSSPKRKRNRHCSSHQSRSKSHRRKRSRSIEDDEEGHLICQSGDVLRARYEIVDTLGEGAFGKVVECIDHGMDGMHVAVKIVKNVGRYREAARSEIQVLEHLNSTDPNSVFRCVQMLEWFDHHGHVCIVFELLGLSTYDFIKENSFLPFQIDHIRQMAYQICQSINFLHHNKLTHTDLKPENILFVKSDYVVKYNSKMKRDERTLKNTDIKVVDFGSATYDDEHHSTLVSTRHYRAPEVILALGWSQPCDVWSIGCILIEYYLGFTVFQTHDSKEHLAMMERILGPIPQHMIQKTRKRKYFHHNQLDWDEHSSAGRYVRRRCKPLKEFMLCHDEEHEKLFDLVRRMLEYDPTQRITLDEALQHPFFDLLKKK
How it was run: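 Luminescent ATP-depletion read-out (Kinase-Glo) after 4.5 h room-temperature reaction of Clk4 (25 nM final) with RS peptide (100 uM) and ATP (1 uM), pH 7.5 Tris buffer with MgCl2 and DTT.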

[9] = biological target: Dual specificity protein kinase CLK4 (Homo sapiens) (UniProt Q9HAZ1); experiment: qHTS Assay for Inhibitors of CDC-like Kinase 4 (ADP-Glo Assay) (AID 1771); settings: recombinant CLK4, ADP-Glo luminescence; series mostly up to 80 µM; further: on the % scale 0 is the no-effect control and ±100 the full control effect; nearly all actives have a fitted effect of over 70% in size
How it was run: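 Kinase reaction: Clk4 at 25 nM, RS repeat peptide substrate at 100 uM, ATP at 1 uM, 1 hr, room temperature. Product ADP detected as luciferase signal via ADP-Glo.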

[10] = biological target: Dual specificity protein kinase CLK4 (Homo sapiens) (UniProt Q9HAZ1); experiment: qHTS Assay for Inhibitors of CDC-like Kinase 4 (ADP-FP Assay) (AID 1795); settings: Transcreener ADP fluorescence polarization; series mostly up to 50 µM;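 further: recombinant human CLK4 phosphorylating RS repeat peptide at 1 µM ATP; on the % scale 0 is the no-effect control and ±100 the full control effect; nearly all actives have a fitted effect of over 60% in size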
How it was run: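 Kinase activity was measured as ADP production using Transcreener orange tracer (4 nM) and ADP antibody (1 ug/mL) fluorescence polarization, with ADP calculated from a calibration curve. The 1 h reaction contained 6.25 nM Clk4, 1 uM ATP and 100 uM RS peptide at pH 7.5 with Mg2+.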

[11] = biological target: Ubiquitin carboxyl-terminal hydrolase 1 (Homo sapiens) (UniProt O94782); experiment: Inhibitors of USP1/UAF1: Pilot qHTS (AID 504865); settings: purified USP1/UAF1, Ub-rhodamine cleavage fluorescence; series mostly up to 54.9 µM;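 further: rhodamine fluorescence freed from ubiquitin-rhodamine substrate followed over time; top concentration of the series differs between compounds; on the % scale 0 is the no-effect control and ±100 the full control effect; nearly all actives have a fitted effect of over 35% in size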
Ubiquitin carboxyl-terminal hydrolase 1 (Homo sapiens), sequence (O94782 whole entry, looked up): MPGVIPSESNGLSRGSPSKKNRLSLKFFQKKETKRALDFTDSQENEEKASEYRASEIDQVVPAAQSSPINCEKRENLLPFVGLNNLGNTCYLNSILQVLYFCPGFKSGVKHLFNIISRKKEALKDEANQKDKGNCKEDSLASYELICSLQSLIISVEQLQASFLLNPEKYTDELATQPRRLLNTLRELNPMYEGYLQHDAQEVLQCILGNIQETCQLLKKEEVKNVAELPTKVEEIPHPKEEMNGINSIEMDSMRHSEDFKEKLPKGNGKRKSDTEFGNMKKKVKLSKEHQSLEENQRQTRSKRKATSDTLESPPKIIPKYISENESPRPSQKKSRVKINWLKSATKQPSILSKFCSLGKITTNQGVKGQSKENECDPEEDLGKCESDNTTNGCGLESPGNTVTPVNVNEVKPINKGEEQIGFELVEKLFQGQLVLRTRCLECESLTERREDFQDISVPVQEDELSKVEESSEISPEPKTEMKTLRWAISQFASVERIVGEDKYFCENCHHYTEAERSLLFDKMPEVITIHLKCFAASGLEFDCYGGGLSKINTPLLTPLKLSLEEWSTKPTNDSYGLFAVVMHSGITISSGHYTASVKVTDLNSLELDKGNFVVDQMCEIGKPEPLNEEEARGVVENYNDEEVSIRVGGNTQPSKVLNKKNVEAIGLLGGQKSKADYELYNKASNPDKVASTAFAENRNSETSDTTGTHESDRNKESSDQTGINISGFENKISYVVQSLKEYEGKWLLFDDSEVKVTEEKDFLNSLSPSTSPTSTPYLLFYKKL
How it was run: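 Deubiquitinase activity followed as kinetic rhodamine fluorescence release from 150 nM Ub-Rho. 1 nM USP1/UAF1 with compound, after 15 min room-temperature preincubation, in HEPES pH 7.8 buffer containing TCEP, EDTA, BSA and Tween-20.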

[12] = Primary qHTS for small molecule stabilizers of the endoplasmic reticulum resident proteome: Secreted ER Calcium Modulated Protein (SERCaMP) assay (AID 1508630); settings: SH-SY5Y GLuc-SERCaMP (Gaussia luciferase released on ER calcium loss) secretion, thapsigargin, luminescence; series mostly up to 38.4 µM; further: on the % scale 0 is the no-effect control and ±100 the full control effect
How it was run: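 GLuc-SERCaMP-expressing SH-SY5Y cells, pretreated 16 h with compound, are challenged with thapsigargin to empty ER calcium stores; after 4 h, coelenterazine is added directly to the medium and luminescence is imaged.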

[13] = biological target: Mitogen-activated protein kinase 10 (Mus musculus) (UniProt Q61831); experiment: JNK3 AlphaScreen Assay (AID 530; active means well fitted curve in either direction with a large enough effect, not every such curve was filed as active); settings: JNK3 lysate, c-Jun phosphorylation; series mostly up to 57.1 µM
How it was run: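 JNK3 came from HepG2 lysates pre-activated with IL-1beta and TNF-alpha and phosphorylated biotinylated GST-cJun (1-79) at 10 uM ATP, pH 7.6, room temperature. Compounds were titrated. AlphaScreen signal used anti-phospho-cJun (Ser73) antibody.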

[14] = biological target: 3',5'-cyclic-AMP phosphodiesterase 4B (Homo sapiens) (UniProt Q07343); experiment: qHTS Assay for Inhibitors of PDE-IV (AID 607; active means well fitted activation curve with a large enough effect in the main read-out, with a control signal flat, not every such curve was filed as active; further: % of control where 0% means no effect); settings: HEK293 ACTOne CNG channel cells, membrane potential fluorescence; series mostly up to 22.9 µM
3',5'-cyclic-AMP phosphodiesterase 4B (Homo sapiens), sequence (Q07343 whole entry, looked up): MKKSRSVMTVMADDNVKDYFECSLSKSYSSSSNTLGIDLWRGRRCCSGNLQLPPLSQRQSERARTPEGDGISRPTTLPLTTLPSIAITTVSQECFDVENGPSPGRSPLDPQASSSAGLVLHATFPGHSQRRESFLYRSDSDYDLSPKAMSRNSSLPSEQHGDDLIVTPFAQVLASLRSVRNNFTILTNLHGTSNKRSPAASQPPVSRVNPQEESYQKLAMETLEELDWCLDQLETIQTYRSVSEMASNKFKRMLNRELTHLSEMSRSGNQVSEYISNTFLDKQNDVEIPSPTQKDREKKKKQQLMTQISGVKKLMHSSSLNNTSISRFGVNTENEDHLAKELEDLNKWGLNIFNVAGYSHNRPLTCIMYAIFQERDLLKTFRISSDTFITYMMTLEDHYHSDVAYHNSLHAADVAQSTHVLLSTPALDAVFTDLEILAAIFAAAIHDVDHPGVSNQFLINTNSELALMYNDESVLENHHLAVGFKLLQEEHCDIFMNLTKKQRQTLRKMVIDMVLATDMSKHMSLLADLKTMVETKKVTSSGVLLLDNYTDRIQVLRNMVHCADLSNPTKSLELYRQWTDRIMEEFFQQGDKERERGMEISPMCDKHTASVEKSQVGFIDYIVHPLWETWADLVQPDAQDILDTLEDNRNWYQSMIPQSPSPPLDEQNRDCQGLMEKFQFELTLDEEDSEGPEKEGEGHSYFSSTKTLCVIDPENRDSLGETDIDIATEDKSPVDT
How it was run: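 Live HEK293 cells with a modified cyclic nucleotide-gated (CNG) channel report intracellular cAMP via membrane-potential dye fluorescence (ex 535/em 590 nm). Endogenous PDE-IV was targeted. Compounds were tested at up to 22.9 uM final; RO 20-1724 100 uM served as control.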

[15] = biological target: Cytochrome P450 3A4 (Homo sapiens) (UniProt P08684); experiment: qHTS Assay for Activators of Cytochrome P450 3A4 (AID 885); settings: recombinant CYP3A4, Luciferin-PPXE luminescence, 60 min; series mostly up to 57.1 µM; further: nearly all actives have a fitted effect of over 65% in size
Cytochrome P450 3A4 (Homo sapiens), sequence (P08684 whole entry, looked up): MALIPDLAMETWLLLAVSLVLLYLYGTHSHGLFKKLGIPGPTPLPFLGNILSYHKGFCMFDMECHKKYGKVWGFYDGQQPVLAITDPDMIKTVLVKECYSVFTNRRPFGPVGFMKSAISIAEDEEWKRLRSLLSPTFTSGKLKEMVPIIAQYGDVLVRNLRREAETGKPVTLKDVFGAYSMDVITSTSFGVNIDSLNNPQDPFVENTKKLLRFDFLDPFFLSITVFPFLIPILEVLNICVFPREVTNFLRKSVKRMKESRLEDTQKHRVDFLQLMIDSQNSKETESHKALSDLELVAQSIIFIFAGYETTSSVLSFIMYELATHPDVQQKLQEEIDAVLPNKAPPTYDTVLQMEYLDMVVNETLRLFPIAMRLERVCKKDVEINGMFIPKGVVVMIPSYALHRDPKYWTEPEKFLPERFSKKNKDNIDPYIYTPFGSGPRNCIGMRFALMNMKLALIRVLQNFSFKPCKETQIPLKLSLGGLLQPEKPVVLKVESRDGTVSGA
How it was run: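 Quantitative HTS format: compounds preincubated with 20nM human CYP3A4 and Luciferin-PPXE substrate at KM, reaction started by NADPH regeneration, stopped after 60 min, luciferase luminescence read 20 min later.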

[16] = qHTS Assay for Identification of Small Molecule Agonists for Hypoxia Response Element Signaling Pathway (AID 914; active means well fitted activation curve with a large enough effect in the signal ratio, with a control signal flat, not every such curve was filed as active; the % refers to the signal ratio; further: % of control where 0% means no effect); settings: ME-180 (cervical carcinoma) HRE-bla reporter, beta-lactamase ratio, CoCl2, 17 h; activation: stronger effect = higher value
How it was run: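 In Opti-MEM containing 0.5% dialyzed FBS and 10 mM HEPES, ME-180 HRE-bla cells received a compound titration and EC50 CoCl2. They were incubated 17 hours, then CCF4-loaded 2.5 hours at room temperature before ratio reading.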

[17] = measured here: cell count channel max response
[18] = measured here: lipid channel max response

| SMILES | Potency [1] | activity change, negative = inhibition [2] | activity change, negative = inhibition [3] | activity, negative = inhibition [4] | Potency [5] | Potency [6] | activity change, negative = inhibition [7] | max response [7, 17] | max response [7, 18] | Potency [8] | Potency [9] | Potency [10] | Potency [11] | Potency [12] | outcome [13] | Potency [14] | Potency [15] | activation [16] |
| --- | --- | --- | --- | --- | --- | --- | --- | --- | --- | --- | --- | --- | --- | --- | --- | --- | --- | --- |
| O=c1c(-c2cc(F)cc(F)c2)nc2cncnc2n1Cc1ccccc1 | > 11.4 µM (inactive) | 16.7% (inactive) | -18% (inactive) | -8.19% (inactive) | > 9.22 µM (inactive) | > 46 µM (inactive) | 2.57% (inactive) | -10.3% | -10.6% | inactive | inactive | inactive | inactive | inactive |  |  |  |  |
| CNc1ccnc(-c2ccccc2OC)n1 | > 11.4 µM (inactive) | 4.71% (inactive) | 8.86% (inactive) | 16.8% (inactive) | > 46 µM (inactive) | > 46 µM (inactive) | 6.44% (inactive) | 21.3% | 26.2% | inactive | inactive | inactive | inactive | inactive | inactive | inactive | inactive | 7.18% (inactive) |
| Cc1nc2cnc(N3CCOCC3)nc2n(C[C@H]2CCCO2)c1=O | > 11.4 µM (inactive) | -13.4% (inactive) | -4.93% (inactive) | -8.29% (inactive) | > 9.22 µM (inactive) | > 46 µM (inactive) | 3.62% (inactive) | 10.2% | 13.9% | inactive | inactive | inactive | inactive | inactive | inactive |  |  |  |
| COc1ccc(-c2nc3cnc(Nc4cccc(OC)c4)nc3n(C3CC3)c2=O)cc1 | > 11.4 µM (inactive) | -4.98% (inactive) | -8.58% (inactive) | 25.2% (inactive) | > 9.22 µM (inactive) | > 46 µM (inactive) | 0.287% (inactive) | 17.2% | 15% | inactive | inactive | inactive | inactive | inactive | inactive | inactive |  |  |
| COCCn1c(=O)c(-c2cn(C)c3ccccc23)nc2cnc(N3CCOCC3)nc21 | > 11.4 µM (inactive) | -12.3% (inactive) | 5.44% (inactive) | -11.9% (inactive) | > 9.22 µM (inactive) | > 46 µM (inactive) | 4.05% (inactive) | 6.29% | 8.52% | inactive | inactive | inactive | inactive | inactive | inactive | inactive |  |  |
| COc1ccc(-c2nc3cnc(N4CCOCC4)nc3n(C3CC3)c2=O)cc1 | > 11.4 µM (inactive) | 3.24% (inactive) | 8.69% (inactive) |  | > 9.22 µM (inactive) | > 46 µM (inactive) | 1.26% (inactive) | 9.72% | 11.8% | inactive | inactive | inactive | inactive | inactive | inactive |  |  |  |
